Source: PubChem BioAssay
The list is not random: actives were taken first. Their share in the collection is about 2.4%.
Cruzain inh Det – cruzain (T. cruzi) inhibition with detergent. 200,000 compounds, 0.43% hits. purified cruzain, Z-FR-AMC fluorescence, 0.01% Triton. AID 1478. Potency, µM, inactives show max response, negative = inhibition, usual class: inhibitors;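 also: plate controls were neutral wells for no effect and buffer without enzyme for full effect; nearly all actives have a fitted effect of over 40% in size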
Target sequence (P25779 123-467 limits assumed): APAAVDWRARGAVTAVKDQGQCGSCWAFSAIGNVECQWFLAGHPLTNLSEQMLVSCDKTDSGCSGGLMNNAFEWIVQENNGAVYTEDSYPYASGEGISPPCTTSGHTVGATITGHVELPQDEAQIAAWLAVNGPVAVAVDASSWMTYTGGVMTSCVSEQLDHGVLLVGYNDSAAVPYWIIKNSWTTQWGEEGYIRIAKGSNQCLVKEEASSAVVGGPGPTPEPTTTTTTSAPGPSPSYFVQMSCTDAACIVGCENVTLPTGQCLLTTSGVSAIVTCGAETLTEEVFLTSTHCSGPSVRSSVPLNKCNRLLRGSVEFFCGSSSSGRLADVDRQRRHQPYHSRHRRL
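Enzyme 1.5 nM, Z-FR-AMC 2 uM, NaOAc 100 mM pH 5.5, DTT 5 mM, Triton X-100 0.01%; 15 min RT compound preincubation; kinetic ex360/em450, 60 s delta.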
Cruzain inh noDet – inhibitors of Trypanosoma cruzi cruzain without detergent; P25779; purified cruzain, Z-FR-AMC fluorescence, no detergent; Potency, µM, for the others: max response, negative = inhibition, usual class: inhibitors; 200,000 compounds, 2.3% hits; AID 1476;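 also: plate controls were enzyme without inhibitor for no effect and buffer without enzyme for full effect; nearly all actives have a fitted effect of over 40% in size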
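Detergent-free condition (0.00005% Triton X-100) in acetate buffer pH 5.5 with DTT. 1.5 nM enzyme and compound were pre-mixed 15 min, then 2 uM Z-FR-AMC substrate added; reaction progress from fluorescence change between first and third reads (60 s).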
Papain counter – counter-screen for cruzain inhibitors: papain inhibition | shares compounds with Cruzain inh Det | purified papain, Z-FR-AMC fluorescence cleavage | Potency, µM, inactives show max response, negative = inhibition, most hits filed as inhibitors | 410 compounds, 41% hits | AID 2161;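 also: 0% = no-compound wells and -100% = no-enzyme wells; nearly all actives have a fitted effect of over 35% in size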
Numbers without * were called inactive; u = inconclusive; x = no result given. Calls follow the shape of the dose curve; as a rule, active = well fitted curve in the direction sought with a large enough effect; inconclusive = small, poorly fitted or top-dose-only effect, or another doubt; inactive = no such curve, though single readings can be large; an effect the other way counts as inactive or inconclusive. Potency is read from the fitted curve at half-maximal effect.

SMILES	Cruzain inh Det	Cruzain inh noDet	Papain counter
CS(=O)(=O)Nc1cccc(-c2nc(N3CCOCC3)c3ccccc3n2)c1	1%	3%	x
Cc1nc2c(=O)n(C)c(=O)nc-2n(C)n1	1µM*	0.5µM*	-1%
COc1cc(C(CC(=O)NCc2ccccc2)N2Cc3ccccc3C2=O)cc(OC)c1OC (stereo not given)	-4%	4%	x
CN1C(=O)/C(=C2\SC(=S)N(CC3CCCO3)C2=O)c2ccccc21 (stereo not given)	0%	0%	x
C[C@@H]1Nc2ccc(Cl)cc2S(=O)(=O)N1	-4%	1%	x
Cc1ccc(OCCSCc2nc3ccccc3[nH]2)cc1	-20%	-9%	x
Cc1ccc(C(=O)N/C(=C\c2cccc([N+](=O)[O-])c2)C(=O)OCN2C(=O)c3ccccc3C2=O)cc1	0.89µM*	16µM*	-4%
COc1ccc(N2CSC3=C(C#N)C(c4ccc(OC)c(OC)c4)CC(=O)N3C2)c(OC)c1 (stereo not given)	-12%	-15%	x
Cc1cccc(Cn2c(COc3ccccc3)nc3ccccc32)c1	-9%	-7%	x
COc1ccc(OC)c(-c2noc(CSc3nnc(-c4ccccc4)n3-c3ccccc3)n2)c1	-3%	-11%	x
CC(C)(C)C1CCc2oc3ccc(NS(=O)(=O)c4ccc(C(=O)O)cc4)cc3c2C1 (stereo not given)	-24%	u	x
COc1ccccc1/C=C/c1nc(C#N)c(NCC(C)C)o1	7%	27%	x
COc1cccc(/C=C/c2nc(C#N)c(NCCc3ccccc3)o2)c1	-9%	30%	x
Clc1ccccc1CNc1ncnc2c1c(-c1ccccc1)cn2-c1ccccc1	1%	5%	x
Cc1c(Cl)cnc(NC(=O)COC(=O)c2cc3c(s2)CCC(C)C3)c1Cl (stereo not given)	-1%	u	x
O=C(N/N=C/c1c(O)n(CCC2=CCCCC2)c(=S)[nH]c1=O)c1ccccc1	3%	-4%	x
Cc1cc(C)cc(OCC(=O)Nc2ccc(F)cc2)c1	0%	-19%	x
COC(=O)c1sccc1S(=O)(=O)N1CCN(c2cccc(C)c2C)CC1	-8%	-1%	x
Cc1ccc(Sc2ccc(N3CCCC(C(=O)Nc4ccc(F)cc4)C3)nn2)cc1 (stereo not given)	-6%	-21%	x
CC(=O)c1c(C)oc2c1cc(NS(=O)(=O)c1ccc(Cl)c(C)c1)c1ccccc12	-4%	-25%	x
Cc1ccc(NC(=S)NC(=O)c2ccc(-c3ccc(Cl)cc3)o2)c(O)c1	0%	-26%	x
NC1=NC(=O)/C(=C\C=C\c2ccccc2)S1	3%	u	x
CCCNC(=O)Cn1c(SCc2ccccc2C)nc2ccncc21	x	x	1%
Cc1ccc(CNC(=O)c2ccc3c(c2)c(C)c(C)n3Cc2ccc(Cl)cc2)o1	-1%	u	x
COc1ccc(-c2nc(C#N)c(NCCCN3CCOCC3)o2)cc1	20µM*	-13%	4µM*
SMILES	Cruzain inh Det	Cruzain inh noDet	Papain counter
CC(C)=C1CCC(C)CC1=O (stereo not given)	2%	2%	x
CCOc1ccccc1NC(=O)Cn1c(=O)n(Cc2nc(C)no2)c(=O)c2ccccc21	-3%	23%	x
COc1ccccc1N1CCN(S(=O)(=O)c2ccccc2F)CC1	-5%	0%	x
Cc1cc(NS(=O)(=O)c2ccc(NC(=O)c3ccccc3F)cc2)nc(C)n1	-1%	10%	x
O=c1c2ccccc2nc(SCc2ccc([N+](=O)[O-])cc2)n1CCCO	-10%	u	x
CCCn1c(SCC(=O)N2CC(=O)Nc3ccccc32)nc2ccccc21	13µM*	4%	11%
COc1cc(NS(=O)(=O)c2ccc(NC(=S)NC(=O)c3cccs3)cc2)nc(OC)n1	-11%	-3%	x
CCOC(=O)c1c(C)n(Cc2ccco2)c2ccc(OC)cc12	-18%	9%	x
O=[N+]([O-])c1ccc(N2CCNCC2)cc1NC1CC1	-6%	1%	x
CCCc1nn2c(=O)cc(COC(=O)c3ccc(NC(=O)CCc4ccccc4)cc3)nc2s1	0%	-4%	x
CCOC(=O)c1cc(S(=O)(=O)N2CCN(c3ccc(C)cc3C)CC2)[nH]n1	-9%	26%	x
CCN(c1ccccc1)c1nc(C#N)nc(N(CC)c2ccccc2)n1	x	x	3.2µM*
COc1ccc(/C=N/NC(=O)c2cccnc2)cc1CSc1nc2ccccc2s1	-6%	u	x
CC(=O)c1sc2nc(-c3cccs3)ccc2c1N	-13%	-8%	x
CCCN(CCC)c1nc(N)nc(C#N)n1	x	x	2µM*
Cc1cccc2c(=O)cc(CSc3ccccc3NC(=O)c3cccc(Br)c3)[nH]c12	-4%	-1%	x
COc1ccc(CNCCCSc2nnnn2-c2ccccc2)cc1	0%	-19%	x
CCOC(=O)c1c(C)[nH]c(CCC(=O)NC(C)c2ccccc2)c1C (stereo not given)	1%	4%	x
CCOC(=O)c1cnc2cc(-c3ccc(OCC)cc3)nn2c1-c1ccccc1	-1%	-6%	x
COc1cc(OC)c(C(=O)NCc2nc(-c3ccccc3)no2)cc1OC	-7%	u	x
COc1cc(SC#N)ccc1N=Cc1c(C)[nH]n(-c2ccc(C)c(C)c2)c1=O	-5%	-5%	x
